Assay results taken from the supplement of paper PMC11628255, “Interference of metal ions on the bioluminescent signal of firefly, Renilla, and NanoLuc luciferases in high-throughput screening assays” (Frontiers in Chemistry, 2024).
± gives the standard deviation of the averaged measurements.

Tested on: firefly luciferase (FLuc)
Test: residual bioluminescent signal relative to negative (DMSO) control; higher = less interference (more residual luciferase signal)
Description: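 Purified luciferase (FLuc 10 nM + 10 uM D-luciferin; NLuc 10 pM + 10 uM furimazine; RLuc 50 pM + 2 uM coelenterazine) in 384-well plates; metal salt pre-incubated with enzyme 10 min at RT, substrate added and luminescence read after 10 min. Signal normalised to plate DMSO negative control (% N_VALUE = x/mean neg *100); triplicate wells at 0.01, 1 and 5 mM salt.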

[1] = metal salt concentration 0.01 mM, HEPES conditions (100 mM HEPES, 5 mM MgSO4, 10 uM ATP, pH 7.5)
[2] = metal salt concentration 0.01 mM, screening conditions (0.5 mM Tris, 50 mM glycine, 0.5 mM EDTA, 5 mM MgSO4, 10 uM ATP, pH 7.6)
[3] = metal salt concentration 1 mM, HEPES conditions (100 mM HEPES, 5 mM MgSO4, 10 uM ATP, pH 7.5)
[4] = metal salt concentration 1 mM, screening conditions (0.5 mM Tris, 50 mM glycine, 0.5 mM EDTA, 5 mM MgSO4, 10 uM ATP, pH 7.6)
[5] = metal salt concentration 5 mM, HEPES conditions (100 mM HEPES, 5 mM MgSO4, 10 uM ATP, pH 7.5)
[6] = metal salt concentration 5 mM, screening conditions (0.5 mM Tris, 50 mM glycine, 0.5 mM EDTA, 5 mM MgSO4, 10 uM ATP, pH 7.6)

Row | Compound | residual bioluminescent signal [1] [%] | residual bioluminescent signal [2] [%] | residual bioluminescent signal [3] [%] | residual bioluminescent signal [4] [%] | residual bioluminescent signal [5] [%] | residual bioluminescent signal [6] [%]
1 | O=[N+]([O-])[O-].O=[N+]([O-])[O-].[Pb+2] [lead(II) nitrate] | 3.12 ± 1.6 | 93.3 ± 4.7 | 0.814 ± 0.41 | 0.685 ± 0.48 | 0.95 ± 0.23 | 0.343 ± 0.17
2 | O=[N+]([O-])[O-].O=[N+]([O-])[O-].O=[N+]([O-])[O-].[Ga+3] [gallium(III) nitrate] | 86.3 ± 16 | 3.77 ± 5 | 72.6 ± 17 | 0.264 ± 0.091 | 0.679 ± 0.47 | 0.474 ± 0.48
3 | [Cl][Sn][Cl] [tin(II) chloride] | 41.7 ± 13 | 90.8 ± 3.9 | 1.22 ± 0.41 | 0.369 ± 0.12 | 1.9 ± 0.62 | 0.553 ± 0.079
4 | O=[N+]([O-])[O-].O=[N+]([O-])[O-].[Ca+2] [calcium nitrate] | 70 ± 9.6 | 75.6 ± 6.7 | 67.2 ± 14 | 60.2 ± 8.9 | 29.2 ± 2.8 | 24.5 ± 3.4
5 | O=[N+]([O-])[O-].[Li+] [lithium nitrate] | 92.2 ± 20 | 93 ± 5.3 | 92.2 ± 40 | 85.8 ± 4.8 | 90.5 ± 3.9 | 74.5 ± 2.7
6 | O=[N+]([O-])[O-].[K+] [potassium nitrate] | 111 ± 4.3 | 100.2 ± 0.6 | 116 ± 12 | 98.6 ± 7 | 86.1 ± 12 | 65.5 ± 7.8
